Assay [1] concerns the target Bile acid receptor (Homo sapiens) (UniProt Q96RI1). Briefly: qHTS assay for small molecule agonists of farnesoid X receptor signaling (AID 588527).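 Note: series mostly up to about 77 µM; 0% = vehicle basal and 100% = reference agonist.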 To be noted: HEK293T FXR-UAS-bla, beta-lactamase ratio, 16 h; activation: stronger effect = higher value. In short, it runs like this:
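Read-out: beta-lactamase reporter fluorescence with CCF4 substrate in GeneBLAzer FXR-UAS-bla HEK293T cells, after 16 h compound exposure at 37 C. Response scaled between DMSO basal (0%) and chenodeoxycholic acid at 100 uM (100%).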
On the technique in general: qHTS replaces the single test concentration by a dilution series.

Assay [2] has as its target Glucocorticoid receptor (Homo sapiens) (UniProt P04150). Briefly: qHTS assay for small molecule agonists of glucocorticoid receptor signaling (AID 588532; active = well fitted curve in the direction sought with a large enough effect in the signal ratio, with a control signal flat; the % refers to the signal ratio;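 note: 100% = dexamethasone at 0.1 µM and 0% = DMSO only wells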). As to conditions: HeLa MMTV-bla, beta-lactamase ratio, agonist, 18 h; activation: stronger effect = higher value, percent of dexamethasone control, DMSO zero. In a few lines:
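Using MMTV-bla HeLa cells in medium with 1% stripped FBS and 25 mM HEPES, compounds were titrated and incubated overnight-length (18 h). Beta-lactamase cleavage of CCF4 was quantified by dual-emission fluorescence.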

Assay [3] deals with Thyroid hormone receptor beta (Homo sapiens) (UniProt P10828). The experiment in a line: qHTS assay for small molecule agonists of thyroid hormone receptor beta signaling (AID 588545).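 Note: 0% = DMSO only and 100% = 10 nM T3.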 In short, it runs like this:
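Beta-lactamase reporter activity under TR response element control is measured in HEK 293 cells after 18 hrs compound exposure. Signal is ratiometric CCF4 fluorescence, 460/530 nm.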

A short description of assay [4]: qHTS assay for small molecule antagonists of retinoid X receptor alpha signaling (AID 588546; active = well fitted inhibition curve with a large enough effect in the signal ratio, with a control signal flat, not every such curve was filed as active; the % refers to the signal ratio; note: potency is the fitted concentration of half-maximal effect;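 for max response: cells stimulated with 9-cis-retinoic acid as agonist; % is set by controls: 0 for no effect and ±100 for the full control effect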). To be noted: HEK293T RXRa-UAS-bla, beta-lactamase ratio, antagonist mode; measured here: W530 green channel, cytotoxicity proxy. In a few lines: (§1)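 Beta-lactamase reporter inhibition, read as CCF4 fluorescence ratio (ex 405, em 460/530 nm) after 2 h at RT. HEK293T UAS-bla cells, 2500/well, were stimulated with 9-cis-RA at 500 or 100 nM final alongside test compound for 18 h at 37 C.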

The target of assay [5] is Retinoic acid receptor RXR-alpha (Homo sapiens) (UniProt P19793). The description is as above. To be noted: HEK293T RXRa-UAS-bla, beta-lactamase ratio, antagonist mode. In short, it runs like this: as §1
Chain of Retinoic acid receptor RXR-alpha (Homo sapiens) (P19793 whole entry, looked up): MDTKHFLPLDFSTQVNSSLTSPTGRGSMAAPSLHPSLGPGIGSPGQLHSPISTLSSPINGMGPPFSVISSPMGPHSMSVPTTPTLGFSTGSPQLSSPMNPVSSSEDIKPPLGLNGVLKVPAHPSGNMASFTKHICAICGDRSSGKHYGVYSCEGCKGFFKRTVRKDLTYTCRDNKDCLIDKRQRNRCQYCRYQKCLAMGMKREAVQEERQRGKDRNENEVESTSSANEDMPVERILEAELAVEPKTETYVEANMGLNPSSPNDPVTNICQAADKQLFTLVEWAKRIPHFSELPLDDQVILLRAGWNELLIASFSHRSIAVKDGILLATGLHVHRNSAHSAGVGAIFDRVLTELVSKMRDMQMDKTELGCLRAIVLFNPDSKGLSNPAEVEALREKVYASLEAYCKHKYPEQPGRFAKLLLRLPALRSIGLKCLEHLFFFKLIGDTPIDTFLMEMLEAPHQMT
Assay [6] can be described thus: qHTS assay for small molecule agonists of the antioxidant response element (ARE) signaling pathway (AID 651741; active = well fitted activation curve with a large enough effect in the signal ratio; the % refers to the signal ratio; note: potency is the fitted concentration of half-maximal effect). In short, it runs like this: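 Agonist activity is measured as ARE-driven beta-lactamase expression in a stable HepG2 reporter line, using 16 h compound treatment at 37 C and a FRET substrate fluorescence readout after 2 h.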
A short description of assay [7]: qHTS assay for small molecule activators of the nuclear factor-kappa B (NF-kB) signaling pathway (AID 651749; active = well fitted activation curve with a large enough effect in the signal ratio; the % refers to the signal ratio; note: series mostly up to about 77 µM; % of control where 0% means no effect). As to conditions: NF-kB-bla ME-180 cells, beta-lactamase FRET ratio, 16 h; activation: stronger effect = higher value. In a few lines: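 FRET-based beta-lactamase detection in ME-180 cells reports NF-kB response-element-driven transcription following overnight (16 hr) compound treatment.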

Assay [8] is described as follows: qHTS assay for environmental chemicals that activate the Aryl hydrocarbon Receptor (AhR) signaling pathway (AID 651777; active = well fitted curve in the direction sought with a large enough effect; an effect the other way counts as inactive or inconclusive; note: % of control where 0% means no effect; nearly all actives have a fitted effect of over 15% in size). As to conditions: 1A2-DRE human hepatoma cells, luciferase, 24 h; activation: stronger effect = higher value. In a few lines: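 Luminescence read-out: One-Glo added for 30 min at RT after 24 hr compound treatment (37 C, 5% CO2) of human hepatoma cells expressing a DRE/CYP1A2 promoter–luciferase reporter; increased signal indicates AhR activation.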

Assay [9] has as its target Peroxisome proliferator-activated receptor alpha (Homo sapiens) (UniProt Q07869). Briefly: qHTS assay for small molecule agonists of the peroxisome proliferator-activated receptor alpha (PPARalpha) signaling pathway (AID 651778; active = well fitted curve in the direction sought with a large enough effect; an effect the other way counts as inactive or inconclusive; note: % of control where 0% means no effect). To be noted: PathHunter PPARalpha complementation, chemiluminescence, 6 h; max response: stronger effect = higher value. In short, it runs like this:
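Chemiluminescence from complemented enzyme reported PPARalpha activation in cells after 6 hr of compound treatment at 37 C. The detection reagent was incubated for 60 min at room temperature, and compounds were scored as agonists.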

The nature of assay [10]: qHTS assay for cell viability of HEK293 cells (AID 743288; active = well fitted curve in the direction sought with a large enough effect; an effect the other way counts as inactive or inconclusive; note: nearly all actives have a fitted effect of over 50% in size; note: potency is the fitted concentration of half-maximal effect). To be noted: ATP luminescence (CellTiter-Glo), 18 h; max response: stronger effect = lower value. In short, it runs like this: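 Steps: plate 2,000 parental HEK293 cells per well; incubate ≥5 h, 37 C; add compounds in DMSO; incubate 18 h, 37 C; add CellTiter-Glo; wait 30 min at room temperature; read luminescence.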
Assay [11] deals with Nuclear receptor subfamily 1 group I member 2 (Rattus norvegicus) (UniProt Q9R1A7). Briefly: qHTS assay for small molecule activators of the rat pregnane X receptor (rPXR) signaling pathway (AID 651751; call rule not given here; note: 0% is about no effect). As to conditions: rPXR reporter cells, luciferase (One-Glo), 24 h.
Chain of Nuclear receptor subfamily 1 group I member 2 (Rattus norvegicus) (Q9R1A7 whole entry, looked up): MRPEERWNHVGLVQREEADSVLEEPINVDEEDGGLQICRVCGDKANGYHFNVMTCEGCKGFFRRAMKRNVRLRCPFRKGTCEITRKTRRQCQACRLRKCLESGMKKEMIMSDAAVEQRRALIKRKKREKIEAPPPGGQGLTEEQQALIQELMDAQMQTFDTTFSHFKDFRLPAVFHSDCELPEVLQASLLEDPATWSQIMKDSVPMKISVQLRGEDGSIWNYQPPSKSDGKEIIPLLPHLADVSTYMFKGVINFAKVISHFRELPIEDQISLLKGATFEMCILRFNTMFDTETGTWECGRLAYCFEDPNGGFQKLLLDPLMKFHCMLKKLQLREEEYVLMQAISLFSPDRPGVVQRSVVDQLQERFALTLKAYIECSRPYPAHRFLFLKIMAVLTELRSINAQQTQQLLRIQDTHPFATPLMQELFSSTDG
Assay [12] addresses Peroxisome proliferator-activated receptor delta (Homo sapiens) (UniProt Q03181). The experiment in a line: qHTS assay for small molecule agonists of peroxisome proliferator-activated receptor delta signaling (AID 588534).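 Note: 0% = DMSO basal wells and 100% = positive control agonist at 10 µM.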 In short, it runs like this:
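Titration series tested in agonist mode on beta-lactamase reporter cells; 18 hrs at 37 C after a 5 hr pre-incubation. Readout: CCF4 fluorescence, 2 hrs RT. Hill equation gives EC50 and maximal response.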

Assay [13] concerns the target Vitamin D3 receptor (Homo sapiens) (UniProt P11473). The experiment in a line: qHTS assay for small molecule antagonists of vitamin D receptor signaling (AID 588541).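 Note: receptor activated by calcitriol during compound treatment; series mostly up to about 77 µM; % is set by controls: 0 for no effect and ±100 for the full control effect.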 In short, it runs like this: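 Antagonist-mode beta-lactamase reporter assay: HEK293T VDR-UAS-bla cells were exposed to titrated compound alongside 1-alpha,25-dihydroxyvitamin D3 at 3 nM final for 16 h. Values were normalized to the 50 nM agonist control and DMSO basal, with IC50 and efficacy from Hill equation fits.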

The target is the same in assay [14]. Briefly: qHTS assay for small molecule agonists of vitamin D receptor signaling (AID 588543).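 Note: 0% = DMSO basal and 100% = reference agonist control.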 In a few lines: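 VDR-UAS-bla HEK293T cells, 2000/well, 2% charcoal-stripped FBS; compound titration 16 h at 37 C; CCF4 beta-lactamase ratio read. Normalized to 50 nM 1-alpha,25-dihydroxyvitamin D3 (100%) and DMSO; Hill fit gives EC50, efficacy.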
Assay [15] deals with Thyroid hormone receptor beta (Homo sapiens) (UniProt P10828). The experiment in a line: qHTS assay for small molecule antagonists of thyroid hormone receptor beta signaling (AID 588547; active = well fitted inhibition curve with a large enough effect in the signal ratio, with a control signal flat, not every such curve was filed as active; the % refers to the signal ratio;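 note: cells stimulated with 0.4 nM T3 agonist during compound exposure; series mostly up to about 77 µM; % is set by controls: 0 for no effect and ±100 for the full control effect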). To be noted: TR-UAS-bla HEK293, beta-lactamase ratio, antagonist mode, 18 h. In short, it runs like this: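 Inhibition of T3-driven (0.4nM final) beta-lactamase reporter activity was measured over 0.59 nM to 92 uM compound after 18 h at 37 C. The cells were GripTite HEK293 TR-UAS-bla in charcoal/dextran-stripped serum, with CCF4 ratio read-out and IC50 from Hill fits.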
Chain of Thyroid hormone receptor beta (Homo sapiens) (P10828 whole entry, looked up): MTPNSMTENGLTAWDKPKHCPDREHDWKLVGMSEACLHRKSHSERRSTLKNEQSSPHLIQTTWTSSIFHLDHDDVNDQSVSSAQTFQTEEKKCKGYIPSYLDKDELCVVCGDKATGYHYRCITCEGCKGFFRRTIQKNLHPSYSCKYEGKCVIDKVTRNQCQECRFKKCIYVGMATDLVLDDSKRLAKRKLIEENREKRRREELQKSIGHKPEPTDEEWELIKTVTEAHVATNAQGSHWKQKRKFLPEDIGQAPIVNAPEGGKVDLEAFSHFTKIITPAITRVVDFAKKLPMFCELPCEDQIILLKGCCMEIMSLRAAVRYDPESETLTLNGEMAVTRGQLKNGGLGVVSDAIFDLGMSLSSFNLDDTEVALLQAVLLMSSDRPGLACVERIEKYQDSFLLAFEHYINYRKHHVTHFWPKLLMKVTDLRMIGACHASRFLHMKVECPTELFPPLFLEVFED

Assay [16] can be described thus: qHTS assay for small molecule activators of the p53 signaling pathway (AID 651743; active = well fitted activation curve with a large enough effect in the signal ratio, not every such curve was filed as active; the % refers to the signal ratio; note: series mostly up to about 92 µM; % of control where 0% means no effect). As to conditions: HCT-116 p53RE-bla, beta-lactamase FRET ratio, 16 h; activation: stronger effect = higher value. In a few lines: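 A beta-lactamase reporter under p53 response element control, stably carried by HCT-116 cells, reported pathway activation. Test compounds were applied for 16 hours at 37 C, and fluorescence was measured 2 hours after adding the B/G FRET substrate.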

Assay [17] in a line: qHTS assay for small molecule agonists of the antioxidant response element (ARE) signaling pathway measured by Nrf2-dependant transcriptional activity - cell viability counter screen (AID 720653; active = well fitted curve in the direction sought with a large enough effect in the repeat runs; an effect the other way counts as inactive or inconclusive; note: % is set by controls: 0 for no effect and ±100 for the full control effect). To be noted: ARE-bla HepG2 viability, CellTiter-Glo ATP luminescence, 16 h; max response: stronger effect = lower value. In short, it runs like this: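 Cytotoxicity counter screen: intracellular ATP quantified by CellTiter-Glo luminescence in the same ARE-bla HepG2 plates, after 16 h compound exposure and a 2 h beta-lactamase substrate step.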

Assay [18] in a line: qHTS assay for small molecule agonists of the antioxidant response element (ARE) signaling pathway measured by Nrf2-dependant transcriptional activity (AID 720636; active = well fitted curve in the direction sought with a large enough effect in the repeat runs; an effect the other way counts as inactive or inconclusive;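 note: HepG2 cells with an ARE-driven luciferase reporter; % of control where 0% means no effect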). In a few lines: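 HepG2 ARE-luc reporter line, 1% dialyzed FBS; 6 hr attachment at 37 C, compound pinned in, 16 hr at 37 C/5% CO2; ONE-Glo, 30 min RT, luminescence read.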
Assay [19] is described as follows: qHTS assay for cell viability of the p53RE-bla HCT-116 cell line (AID 743292; active = well fitted curve in the direction sought with a large enough effect; an effect the other way counts as inactive or inconclusive; note: % is set by controls: 0 for no effect and ±100 for the full control effect; nearly all actives have a fitted effect of over 55% in size). In a few lines:
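Luminescent ATP quantitation (CellTiter-Glo) served as the viability read-out; reagent was added after 16 h compound exposure at 37 C and read after 30 min at room temperature. Cells: p53RE-bla HCT-116, 4,000 per well.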

The text below walks through data of PubChem BioAssay (NCATS).

Where “and” joins values, the source holds several entries; their conditions need not be identical. Identical values can stand only once. Records with an inconclusive call do not appear. Calls of active or inactive are those of the source. Unless noted, calls come from the whole dose curve.

Chain of Vitamin D3 receptor (Homo sapiens) (P11473 whole entry, looked up): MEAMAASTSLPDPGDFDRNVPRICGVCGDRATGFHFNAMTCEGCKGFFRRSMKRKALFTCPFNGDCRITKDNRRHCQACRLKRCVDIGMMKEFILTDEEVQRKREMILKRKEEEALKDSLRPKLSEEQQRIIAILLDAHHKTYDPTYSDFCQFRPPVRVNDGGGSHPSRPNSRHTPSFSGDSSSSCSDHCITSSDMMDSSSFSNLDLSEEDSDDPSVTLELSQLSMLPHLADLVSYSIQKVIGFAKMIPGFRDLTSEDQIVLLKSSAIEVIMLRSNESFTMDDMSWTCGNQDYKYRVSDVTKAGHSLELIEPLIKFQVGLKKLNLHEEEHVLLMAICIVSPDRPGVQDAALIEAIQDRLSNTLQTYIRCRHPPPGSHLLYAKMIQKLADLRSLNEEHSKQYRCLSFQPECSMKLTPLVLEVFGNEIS
Chain of Peroxisome proliferator-activated receptor alpha (Homo sapiens) (Q07869 whole entry, looked up): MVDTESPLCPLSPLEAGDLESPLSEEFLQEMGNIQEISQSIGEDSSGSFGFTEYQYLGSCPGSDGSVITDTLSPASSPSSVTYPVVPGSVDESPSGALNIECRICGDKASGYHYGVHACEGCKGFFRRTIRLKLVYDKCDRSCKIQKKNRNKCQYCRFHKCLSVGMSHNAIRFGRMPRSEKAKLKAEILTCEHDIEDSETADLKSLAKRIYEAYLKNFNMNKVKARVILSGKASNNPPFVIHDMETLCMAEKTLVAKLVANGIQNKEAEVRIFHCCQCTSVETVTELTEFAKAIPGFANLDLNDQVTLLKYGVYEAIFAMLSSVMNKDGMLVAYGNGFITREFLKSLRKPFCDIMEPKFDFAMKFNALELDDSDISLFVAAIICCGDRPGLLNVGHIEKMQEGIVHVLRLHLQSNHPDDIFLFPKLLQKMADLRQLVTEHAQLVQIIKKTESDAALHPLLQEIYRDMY
Chain of Peroxisome proliferator-activated receptor delta (Homo sapiens) (Q03181 whole entry, looked up): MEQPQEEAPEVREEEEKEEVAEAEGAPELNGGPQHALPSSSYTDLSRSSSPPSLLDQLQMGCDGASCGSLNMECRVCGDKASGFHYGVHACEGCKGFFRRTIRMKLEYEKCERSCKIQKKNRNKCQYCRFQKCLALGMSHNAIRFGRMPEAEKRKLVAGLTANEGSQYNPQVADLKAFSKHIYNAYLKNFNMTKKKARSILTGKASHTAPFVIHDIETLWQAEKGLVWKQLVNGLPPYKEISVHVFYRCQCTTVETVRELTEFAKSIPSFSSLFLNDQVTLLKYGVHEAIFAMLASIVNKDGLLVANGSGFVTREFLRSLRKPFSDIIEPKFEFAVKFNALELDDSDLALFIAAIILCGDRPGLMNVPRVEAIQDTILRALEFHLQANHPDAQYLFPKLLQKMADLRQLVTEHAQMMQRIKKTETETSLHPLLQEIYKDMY
Chain of Bile acid receptor (Homo sapiens) (Q96RI1 whole entry, looked up): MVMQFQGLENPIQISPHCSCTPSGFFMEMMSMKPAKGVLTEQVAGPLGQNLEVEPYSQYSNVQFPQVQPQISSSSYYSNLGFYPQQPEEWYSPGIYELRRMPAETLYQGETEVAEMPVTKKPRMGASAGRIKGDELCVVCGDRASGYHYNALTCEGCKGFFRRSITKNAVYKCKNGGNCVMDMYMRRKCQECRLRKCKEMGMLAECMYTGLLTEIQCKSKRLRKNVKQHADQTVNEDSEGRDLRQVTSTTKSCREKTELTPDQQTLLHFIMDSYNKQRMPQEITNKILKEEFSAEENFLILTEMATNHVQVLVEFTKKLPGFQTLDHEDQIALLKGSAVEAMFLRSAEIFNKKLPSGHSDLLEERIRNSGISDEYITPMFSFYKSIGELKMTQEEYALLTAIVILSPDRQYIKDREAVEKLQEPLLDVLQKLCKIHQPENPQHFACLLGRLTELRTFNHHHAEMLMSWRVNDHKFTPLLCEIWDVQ
Chain of Glucocorticoid receptor (Homo sapiens) (P04150 whole entry, looked up): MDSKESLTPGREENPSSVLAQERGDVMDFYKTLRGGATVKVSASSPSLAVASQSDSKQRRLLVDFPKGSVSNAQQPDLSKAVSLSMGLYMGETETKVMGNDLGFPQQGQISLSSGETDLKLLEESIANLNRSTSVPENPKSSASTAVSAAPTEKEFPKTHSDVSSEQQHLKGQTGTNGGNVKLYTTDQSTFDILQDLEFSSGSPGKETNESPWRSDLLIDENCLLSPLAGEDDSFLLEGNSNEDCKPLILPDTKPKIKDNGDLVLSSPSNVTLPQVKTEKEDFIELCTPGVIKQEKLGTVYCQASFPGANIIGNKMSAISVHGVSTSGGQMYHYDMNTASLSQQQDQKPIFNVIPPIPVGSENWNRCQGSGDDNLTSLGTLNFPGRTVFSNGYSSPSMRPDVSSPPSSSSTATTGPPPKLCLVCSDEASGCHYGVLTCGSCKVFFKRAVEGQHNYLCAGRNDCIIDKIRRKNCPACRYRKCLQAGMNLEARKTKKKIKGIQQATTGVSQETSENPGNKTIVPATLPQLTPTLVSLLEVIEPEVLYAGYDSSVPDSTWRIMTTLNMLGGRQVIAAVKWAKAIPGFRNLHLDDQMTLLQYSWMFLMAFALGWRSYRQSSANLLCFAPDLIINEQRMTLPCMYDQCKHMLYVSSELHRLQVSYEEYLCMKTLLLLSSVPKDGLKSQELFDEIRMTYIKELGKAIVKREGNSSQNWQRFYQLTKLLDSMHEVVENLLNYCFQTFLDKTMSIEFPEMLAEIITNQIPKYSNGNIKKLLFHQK

Consider `CCC[CH2][Sn]([Cl])([Cl])[CH2]CCC`, for which the activation was -1.2% (inactive) in [1], -12% (inactive) in assay [2], -3.49% (inactive) in assay [7] and -11.4% (inactive) in assay [8]. For the same molecule, the Potency result in [3] was “inactive”. Further, the max response in assay [4] is 25.9%; in [9], -2.73% (inactive); in [11], -14.6% (inactive). In addition, the results for the Potency in [5], in [6] and in assay [10] were 3.98 µM (active), 1.93 µM (active) and 39.8 µM (active), respectively.
`Cc1nc2ccc(Cl)cc2[nH]1`: the activation in assay [1] was -1.36% (inactive).
For `CC(C)N(C(=O)SCC(Cl)=C(Cl)Cl)C(C)C`, the activation in assay [1] was 4.22% (inactive); in [2], 18.5% (inactive); in [16] it was -5.02% (inactive); in assay [7] it was -1.22% (inactive). Moreover, the outcome in assay [12] and in [14] was inactive. Moreover, in assay [13], the Potency entry was “inactive”. In addition, the max response in assay [4] was 9.5%; in assay [9], 22.8% (inactive); in assay [17], 15.1% (inactive); in assay [10] it was 2.96% (inactive). In [15], the activity change % (negative = inhibition) was -15.2% (inactive).
With `O=C=Nc1ccc(Cc2ccc(N=C=O)cc2)cc1`, in [1], the activation is 3.57% (inactive) and 0.965% (inactive). Besides, the molecule was called inactive in [12].
Consider `Cc1ccc(C(=O)c2ccccc2)cc1`, for which the activation in assay [1] was -0.352% (inactive). In addition, the result in [12] was inactive.
`COc1ccc(C(=O)Nc2ccccc2)cc1[N+](=O)[O-]`: the activation in assay [1] is -2.07% (inactive).
With `CC[C@H]1CCCC(O[C@H]2CC[C@H](N(C)C)[C@@H](C)O2)[C@@H](C)C(=O)C2=C[C@@H]3[C@@H](C=C[C@@H]4C[C@@H](O[C@@H]5O[C@@H](C)[C@H](OC)[C@@H](OC)[C@H]5OC)C[C@@H]34)[C@@H]2CC(=O)O1` (stereo partly drawn), the activation in assay [1] was 3.6% (inactive); in [2], -4.34% (inactive); in assay [16] it was -4.77% (inactive); in assay [7] it was -0.423% (inactive); in [8] it was -0.354% (inactive). Moreover, the Potency entry in assay [3], in assay [18] and in assay [19] was “inactive” throughout. The activity change % (negative = inhibition) in [15] was -5.92% (inactive). The max response was -2.17% (inactive) in assay [9], 3.99% (inactive) in assay [17], -1.89% (inactive) in assay [10] and -7.6% (inactive) in [11].
For `CCOP(=S)(OCC)SCn1nnc2ccccc2c1=O`, the activation was 3.29% (inactive) in [1]; 9.79% (inactive) in assay [2]; 2.43% (inactive) in [16]; -3.08% (inactive) in assay [7]; 6.1% (inactive) in assay [8]. Further, the call in [12] and in assay [14] was inactive. Moreover, the Potency entry in assay [13], in assay [3] and in assay [19] was “inactive” throughout. Besides, the results for the max response in assay [4], in assay [9] and in assay [17] were 30.8%, -0.264% (inactive) and -19.9% (inactive), respectively. Further, the Potency was 39.8 µM (active) in assay [5] and 54.5 µM (active) in assay [6]. In addition, the activity change % (negative = inhibition) in assay [15] was -2.51% (inactive).
